Screening results from PubChem.
A selection follows.
CYP2C19 act: human CYP2C19 activators, primary screen, biochemical, luminescence; activation factor at 5 µM; AID 1025, 2008; 96,000 tested, under 10 active; Cytochrome P450 2C19 (Homo sapiens), P33261; recombinant CYP2C19, luciferin-H EGE luminescence; hits give high values; 0 = fully inhibited enzyme, 1 = untreated enzyme;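 active means activation factor of at least 2 at 5 µM in the primary screen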;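 further: 0 = wells with 2.5 mM tranylcypromine and 1 = vehicle-only wells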
Target sequence (P33261 whole entry, looked up): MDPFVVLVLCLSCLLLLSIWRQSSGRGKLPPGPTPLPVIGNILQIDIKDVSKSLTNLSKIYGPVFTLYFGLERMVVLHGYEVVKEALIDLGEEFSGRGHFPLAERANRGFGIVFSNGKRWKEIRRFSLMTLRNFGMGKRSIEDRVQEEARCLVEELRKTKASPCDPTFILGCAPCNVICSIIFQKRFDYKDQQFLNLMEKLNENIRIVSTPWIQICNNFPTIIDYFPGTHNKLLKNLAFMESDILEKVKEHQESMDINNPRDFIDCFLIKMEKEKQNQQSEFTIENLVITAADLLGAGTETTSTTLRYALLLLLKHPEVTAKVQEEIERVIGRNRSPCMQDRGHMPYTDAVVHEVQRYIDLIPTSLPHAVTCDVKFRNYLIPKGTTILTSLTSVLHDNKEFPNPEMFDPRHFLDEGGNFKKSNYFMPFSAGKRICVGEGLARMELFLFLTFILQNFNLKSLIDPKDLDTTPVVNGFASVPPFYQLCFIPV
CYP2C19 inh: blockers of cytochrome P450 2C19 activity – biochemical, luminescence, ADME assay, primary screen. AID 778, 2007. CYP2C19 Supersomes, luciferin-H EGE luminescence, 30 min. inhibition, % at 5 µM. 21% of 96,000 active. P33261;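 active means CYP2C19 inhibition above a set limit at 5 µM in the primary screen, cut at about 50% in these data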;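 further: plate controls were negative control wells for no effect and 2.5 mM tranylcypromine positive control for full effect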
PostGolgi ctrl: growth inhibition of yeast control strain, primary screen, counter-screen for post-Golgi transport modulator project; efflux-deficient yeast background strain, growth absorbance A615, 16 h; inhibition, % at 10 µM; 5% of 98,000 active
PostGolgi yeast: phenotypic screen on post-Golgi transport, primary screen; post-Golgi transport phenotypic cell assay; inhibition, % at 10 µM; 0.9% of 98,000 active;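 further: yeast cells grown in 1536-well plates; yeast grown about 18 h at 30C before absorbance read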
CYP2C9 inhib: blockers of cytochrome P450 2C9 activity – biochemical, luminescence, ADME assay, primary screen | P11712 | CYP2C9 Supersomes, luciferin-H conversion | inhibition, % at 5 µM | 20% of 96,000 active | AID 777, 2007;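 active means blocking of liver enzyme CYP2C9 beyond about 50% at 5 µM, limit read from the data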
CYP2C9 act: human CYP2C9 activators, primary screen, biochemical, luminescence; recombinant CYP2C9, luciferin-H conversion; hits give high values; factor 1 = untreated enzyme, 0 = blocked; activation factor at 5 µM; 1.4% of 96,000 active;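 active means activation factor of 2 or more for CYP2C9 at a 5 µM dose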;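 further: 0 = sulfaphenazole-blocked wells and 1 = vehicle-only wells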
* hit, by the source's call; nt = no result given. Unless noted, no stated cut-off is given here; in the data, active means inhibition above about 30%; inactive means the rest.

SMILES	CYP2C19 act	CYP2C19 inh	PostGolgi ctrl	PostGolgi yeast	CYP2C9 inhib	CYP2C9 act
NC(=S)NNc1cc(Cl)cc(Cl)c1	0.8	20	6	10	31	0.7
O=C(NCc1ccco1)c1ccccc1Br	1	2	12	-4	-2	1
Cc1ccc(-n2ncc3c(=O)n(CC#N)cnc32)cc1C	0.8	20	-3	-5	18	0.8
CC1CCN(C(=O)CSc2nnc(CSc3ncccn3)n2C)CC1	1.1	-10	11	7	6	0.9
Cc1cccc(OCc2nnc(SCC(=O)Nc3cc(C)on3)n2C)c1	0.9	10	-3	-3	11	0.9
O=S(=O)(c1ccc(Cl)s1)N1CCC(Cc2ccccc2)CC1	0.8	25	29	0	68*	0.3
CCOc1ccc(OCC)c(S(=O)(=O)N2CCC(C)CC2)c1	0.4	60*	9	-1	34	0.7
O=C(NNC1=NCCC1)c1ccc(Br)cc1	1.1	-6	6	-8	-8	1.1
COc1ccc(C(C)=O)cc1CN1C(=O)NC2(CCCCCC2)C1=O	0.1	88*	0	-12	29	0.7
CC(C)(C)c1nnc2sc(SCC(=O)c3ccc(Cl)cc3)nn2c1=O	1.1	-5	6	2	10	0.9
COC(=O)c1ccccc1NC(=O)Cn1cnc2c(cnn2-c2ccccc2)c1=O	1.1	-9	21	-2	10	0.9
CCN(CC)C(=O)CSc1nnc(-c2ccccn2)n1-c1ccc(C)c(C)c1	1.1	-5	6	-6	-1	1
CC(C(N)=O)N1C(=O)c2cccc3cccc1c23 (stereo not given)	1	-3	6	-4	-220	3.2*
COc1cc(NC(=O)C2CC2)c(C(=O)O)cc1OC	1.1	-14	4	9	-7	1.1
COC(=O)c1c(C(=O)OC)c(-c2cccc(C)c2)n2c1CS(=O)(=O)C2	1	1	-7	1	3	1
NC(=O)C1(N2CCCCC2)CCN(c2ccc3nnc(-c4ccccc4)n3n2)CC1	0.2	78*	0	15	68*	0.3
O=S(=O)(c1cc(Cl)ccc1Cl)N1CCNCC1	0.7	30	6	4	-20	1.2
COc1ccc(Cn2nnnc2C(c2cc(OC)ccc2OC)N2CCC(C(N)=O)CC2)cc1 (stereo not given)	0.6	38	-2	2	4	1
CC(C)C(=O)Nc1ccc(C(=O)NNC(=O)CCCOc2ccc(Cl)cc2Cl)cc1	0.9	7	15	-7	40	0.6
COC(=O)CC1=C(C(=O)OC)C(c2cccc(OCC(N)=O)c2)C(C#N)=C(N)O1 (stereo not given)	0.9	12	6	7	3	1
O=C(CSc1ccc(Cl)cc1)Nn1cnnc1	0.1	87*	-2	2	82*	0.2
O=C(CCSCCc1ccccn1)Nc1ccc(Br)cn1	0.7	27	15	8	34	0.7
O=C(N/N=C/c1c[nH]c2ccccc12)c1cc(-c2ccc(-c3ccccc3)cc2)n[nH]1	1.1	-11	5	-16	-87	1.9
Cc1cc(C)c2nc(C(F)(F)F)c(C#N)c(N)c2c1	0.9	9	26	-1	20	0.8
CCOc1cccc(Oc2ccc(C(F)(F)F)cn2)c1	1.1	-13	34*	2	-11	1.1
SMILES	CYP2C19 act	CYP2C19 inh	PostGolgi ctrl	PostGolgi yeast	CYP2C9 inhib	CYP2C9 act
Nc1cccc(S(=O)(=O)c2cccc(N)c2)c1	0.9	7	1	4	-201	3*
CCn1c(SCc2cccnc2)nnc1-c1c[nH]c2ccccc12	0.1	89*	19	2	45	0.5
CCCc1cc(=O)oc2cc(C)cc(OCC(=O)O)c12	0.8	17	6	13	43	0.6
Cc1ccccc1NC(=S)N(C)C1(c2ccccc2Cl)CCCCC1=O (stereo not given)	0.3	69*	8	3	16	0.8
CCn1c(CNc2cccc(Cl)c2)nnc1SCc1ccccc1	0.4	56*	4	-6	33	0.7
CN(C(=O)c1ccc2c(c1)C(=O)N(CCC1=CCCCC1)C2=O)C1CCCCC1	0.6	39	34*	-1	30	0.7
COc1ccc(C(c2nnnn2Cc2ccccc2)N2CCN(c3nc4ccccc4s3)CC2)cc1 (stereo not given)	0.5	54*	23	10	63*	0.4
O=C(CC1Nc2ccccc2NC1=O)NCc1cccnc1 (stereo not given)	0.9	5	4	-4	17	0.8
CCN(CC)CCNC(=O)c1cc2c(-c3ccc(Cl)cc3)nn(C)c2s1	0.8	18	1	3	18	0.8
CC12CCC(C(=O)N3CCN(C(c4ccccc4)c4ccccc4)CC3)(OC1=O)C2(C)C (stereo not given)	0.5	48	9	8	86*	0.1
CC1(C)CC(=NO)CC(C)(C)N1	0.9	8	4	14	34	0.7
CCOc1cc(CNCc2cccs2)cc(Br)c1OCC	0.3	73*	4	0	17	0.8
CCOc1nc2ccccc2nc1NS(=O)(=O)c1ccccc1	1.1	-9	23	-5	39	0.6
Cc1cc(C)n(CC(O)CN2c3ccccc3Sc3ccccc32)n1 (stereo not given)	0.3	66*	43*	0	33	0.7
Cc1ccc(NC(NC(=O)c2ccccn2)C(Cl)(Cl)Cl)cc1 (stereo not given)	0.6	42	0	1	35	0.6
Cc1cccc(-c2nnc(SCC#N)n2-c2ccccc2)c1	0.5	51*	2	9	36	0.6
CCOC(=O)CSc1nnc(-c2cccc(Cl)c2)n1CC	0.5	52*	16	-3	7	0.9
O=C(O)CCC(=O)Nc1nc2ccccc2s1	1.1	-8	-3	15	-10	1.1
